Screening data: PubChem, National Center for Advancing Translational Sciences (NCATS)
KinaseGlo FLuc: counter-screen: inhibitors of Kinase-Glo firefly luciferase. Q27757. Kinase-Glo luciferase, ATP luminescence, 8 min. Potency, µM (top dose mostly 38.3 µM), for the others: at the top dose activity change, negative = inhibition, most hits filed as inhibitors. 200,000 tested, 0.28% active; also: % is scaled to controls: 0 for no effect and ±100 for the full control effect; nearly all actives have a fitted effect of over 60% in size
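Luminescence was the read-out, taken after 8-minute incubation at ambient temperature. Luciferase turned over luciferin with 10 uM ATP in imidazole pH 7.2 buffer containing KCl, MgCl2, Tween 20 and BSA.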
Rab9 promoter act: Rab9 promoter activation; 320,000 tested, 2.8% active; Potency, µM (highest dose often 9.22 µM), for inactives: top-dose activation, negative = inhibition, hits mostly activators; AID 485297; Huh7 Rab9 promoter-luciferase reporter, luminescence, 24 h; also: % of control where 0% means no effect; nearly all actives have a fitted effect of over 60% in size
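Quantitative HTS format; Huh7 Rab9-luciferase reporter cells (1500/well) receive compound 2 h post-plating, incubate 24 h at 37 °C, then get luciferase reagent for 10 min before luminescence reading.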
NPC1 prom act: NPC1 promoter activation; Huh7 NPC1 promoter luciferase reporter, 24 h; Potency, µM (series often up to 9.22 µM), without a hit: at the top dose activation, usual class: activators; 320,000 tested, 2.4% active; also: % of control where 0% means no effect; nearly all actives have a fitted effect of over 60% in size
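Luminescence read-out of NPC1 promoter-driven luciferase in stably transfected Huh7 cells; compounds delivered in DMSO and left 24 h at 37C, 5% CO2, qHTS titration format.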
SMN2 splice up: SMN2 splice variant enhancement; HEK293 SMN2-luciferase splicing reporter, luminescence, 30-36 h; 210,000 tested, 2.8% active; Potency, µM (series often up to 46.1 µM), for the others: at the highest dose activity change, positive = activation, usual class: activators; also: % of control where 0% means no effect; nearly all actives have a fitted effect of over 55% in size
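HEK293 cells carry an SMN2 […]–luciferase reporter in which exon 7 inclusion puts luciferase in frame. Cells were plated 10-12 h before compound addition, then incubated 30-36 h at 37C. ONE-Glo luminescence was read; sodium butyrate at 4.5 mM final served as control.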
FLuc modulator: inhibits or activates purified firefly luciferase, miR-21 counter-screen. P08659. purified FLuc, Km substrates, luminescence inhibition. Potency, µM (doses to about 57.5 µM), inactives show at the top dose activity change, negative = inhibition, actives largely listed as inhibitors. 360,000 tested, 6.9% active. AID 588342;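 also: plate controls were vehicle for no effect and reference inhibitor for full effect; nearly all actives have a fitted effect of over 55% in size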
Target sequence (P08659 whole entry, looked up): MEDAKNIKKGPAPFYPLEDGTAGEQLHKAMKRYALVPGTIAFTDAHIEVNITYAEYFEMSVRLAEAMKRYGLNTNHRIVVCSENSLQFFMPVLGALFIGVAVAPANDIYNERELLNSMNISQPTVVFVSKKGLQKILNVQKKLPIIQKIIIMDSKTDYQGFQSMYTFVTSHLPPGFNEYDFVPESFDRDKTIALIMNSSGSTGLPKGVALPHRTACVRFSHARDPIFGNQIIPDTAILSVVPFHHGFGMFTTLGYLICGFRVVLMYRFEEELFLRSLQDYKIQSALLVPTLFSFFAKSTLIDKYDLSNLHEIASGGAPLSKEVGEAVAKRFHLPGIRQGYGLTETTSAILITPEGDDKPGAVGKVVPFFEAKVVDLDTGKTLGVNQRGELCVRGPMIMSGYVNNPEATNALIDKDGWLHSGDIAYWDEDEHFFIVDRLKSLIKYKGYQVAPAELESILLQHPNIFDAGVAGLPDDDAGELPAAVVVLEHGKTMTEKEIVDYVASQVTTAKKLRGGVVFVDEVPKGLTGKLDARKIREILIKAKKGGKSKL
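Purified P. pyralis luciferase, 10 nM final, with Km-level 10 uM D-luciferin and 10 uM ATP in 50 mM Tris acetate pH 7.5, 10 mM Mg acetate, 0.01% Tween-20, 0.05% BSA; 6-point qHTS titration about 60 µM downward; luminescence read.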
* = called active by the depositor; ? = inconclusive; nt = no result shown; [ ] = another dose, or the depositor's remark. Shown are actives, neighbours in structure and some others; about 7.3% of the full set was active somewhere. Calls follow the shape of the dose curve; as a rule, active = well fitted curve in the direction sought with a large enough effect; inconclusive = small, poorly fitted or top-dose-only effect, or another doubt; inactive = no such curve, though single readings can be large; an effect the other way counts as inactive or inconclusive. Potency is read from the fitted curve at half-maximal effect.

SMILES	KinaseGlo FLuc	Rab9 promoter act	NPC1 prom act	SMN2 splice up	FLuc modulator
S=c1[nH]c2ccccc2s1	2.1%[39.9 µM]	nt	nt	-8.6%	nt
O=C(CSc1nc(-c2ccccc2)nc2c1Cc1ccccc1O2)Nc1ccc(C(=O)O)cc1	-3.1%	6.5%	4.3%	-14.8%	7.57µM*
O=C(Cc1cccs1)Nc1ccc(N2CCOCC2)cc1	10.6%	?	?	?	16.9µM*
COc1ccc(NC(=O)CCSc2nnc(C)s2)cc1	0.7%	nt	nt	28.1%	-7.6%
O=C(O)c1cccc(NC(=O)c2cn(-c3ccccc3)nc2-c2cccc(Br)c2)c1	nt	-4.9%	1.4%	nt	?
Cc1ccc(CSc2cn(CC(=O)N3CCCC3)c3ccccc23)cc1	nt	nt	nt	nt	15.1µM*
Clc1cccc(-c2cc3nc4c(c(NCc5ccco5)n3n2)CCCC4)c1	7.3%	2µM*	3.55µM*	?	5.36µM*
COc1ccc(-c2cc(C(=O)N3CCN(c4ccccn4)CC3)c3ccccc3n2)cc1	nt	2.82µM*	?	nt	0.675µM*
COc1ccc(S(=O)(=O)c2cnc3ccc(Cl)cc3c2N2CCCCC2C)cc1 (centres undefined)	nt	nt	nt	-40.3%	3.8%
O=C(COc1ccc(Cl)cc1Cl)Nc1ccc(Cl)cn1	-12.1%	?	0.447µM*	11.2µM*	0.301µM*
C=CCNS(=O)(=O)c1ncnc2nc[nH]c12	-1.4%[7.66 µM]	nt	nt	-1.7%[9.22 µM]	nt
Cc1cccc(-c2c3c(=O)n(C)c(=O)n(C)c3c3c(C)nc4ccccc4n23)c1	nt	nt	nt	-0.7%	-7.6%
CC(C)Nc1oc(-c2cccc3ccccc23)nc1C#N	10.8%	?	-0.3%	9.7%	12µM*
N=C1C(c2nc3ccccc3[nH]2)=C(O)CN1c1ccc(F)cc1	5.8%	12.7%	?	-17.1%	-14.5%
CCOC(=O)c1[nH]c2ccc(OC)cc2c1NC(=O)/C=C/c1ccc2c(c1)OCO2	2.9%	0.8%	10.0%	?	-1.2%
COCCN1C(=O)c2[nH]nc(-c3ccccc3O)c2C1c1ccc(OCc2ccccc2)c(OC)c1 (centres undefined)	nt	nt	nt	6.3%	-11.1%
O=C1c2cccc3cccc(c23)C(=O)N1/N=C/c1ccc(O)cc1O	1.9%	3.1%	-1.8%	8.9%	2.5%
O=C(Cc1cccs1)N/N=C/C(Cl)=C/c1ccccc1	-3.5%	3.55µM*	?	?	-10.3%
CCOC(=O)c1cc2c(s1)-c1ccccc1CC2	-0.9%	16.6%	17.9%	19.7%	10.7µM*
CC1CCN(Cc2nc(-c3ccccc3)no2)CC1	nt	2.82µM*	2.82µM*	nt	12µM*
CCN(c1ccccc1)c1nnc(NC(=O)Nc2cccc(Cl)c2C)s1	nt	nt	nt	nt	3.7%
Cc1c(/C=N/NC(=O)c2cccs2)c2ccccc2n1Cc1ccccc1Cl	nt	21.3%	17.4%	nt	8.49µM*
Cc1ccc(NS(=O)(=O)c2cc(C(=O)O)ccc2Cl)cc1C	0.1%	nt	nt	nt	nt
Cc1nc(N)sc1-c1csc(Nc2ccc(Cl)cn2)n1	-3.6%	16.3%	16.9%	-46.7%	16.9µM*
O=C(N/N=C/c1c(Cl)cccc1Cl)c1n[nH]c2c1CCCC2	8.91µM*	2.82µM*	2.82µM*	17.8µM*	6.75µM*
SMILES	KinaseGlo FLuc	Rab9 promoter act	NPC1 prom act	SMN2 splice up	FLuc modulator
COc1cc(C(=O)NCc2nc(-c3ccc(Cl)cc3)no2)cc(OC)c1OC	nt	nt	nt	-0.4%	-5.1%
CCN(CC(=O)Nc1ccc2c(c1)OCCO2)C(=O)/C=C/c1ccc(OC)cc1OC	nt	18.3%	13.5%	nt	15.1µM*
O=C(Cn1cc(SCc2c(F)cccc2Cl)c2ccccc21)N1CCCC1	nt	nt	nt	nt	16.9µM*
CN(C)c1ccc(/C=C/c2nnnn2-c2ccccc2)cc1	-4.6%	1.58µM*	2µM*	15.8µM*	8.49µM*
O=c1c(-c2ccc(O)cc2)coc2cc(O)ccc12	-6.6%	10µM*	9.2µM*	12.6µM*	nt
O=C(/C=C/c1ccccc1Cl)N1CCOCC1	nt	3.7%	22.5%	nt	?
CCOc1ccc(CCNC(=O)C2Cc3ccccc3N2C(=O)CC)cc1OCC (centres undefined)	nt	nt	nt	nt	-2.6%
O=C(Nc1ccc(NC(=O)C2CC2)cn1)c1ccccc1	nt	0.355µM*	0.316µM*	nt	2.69µM*
CCc1ccc(CNC(=O)CCCN2C(=O)CCn3nc(-c4cccn4C)cc32)cc1	nt	nt	nt	nt	1.1%
O=C1/C(=C\Nc2ccc(OC(F)(F)F)cc2)CCN1c1ncccn1	15.3%	2.51µM*	?	17.2%	?
CCCn1c(COc2cccc(C)c2)nc2ccccc21	nt	nt	nt	-13.8%	?
CCOc1cc(/C=C2/C(=N)N3C(=NC2=O)SN=C3S(=O)(=O)C(C)C)ccc1OC(=O)c1ccco1	nt	-6.2%	-3.2%	nt	-18.5%
CCc1ccccc1OCCOc1ccc(C)cc1OC	-1.0%	16.2%	0.1%	-23.6%	-18.2%
O=C(Nc1ccc(-c2nc3cc(NC(=O)c4cccs4)ccc3o2)cc1)c1cccs1	-3.8%	-4.6%	-3.7%	-23.5%	-5.5%
COCCCNC(=O)Cn1c(=O)n(-c2cccc(C)c2)c(=O)c2c3c(sc21)CN(C(C)=O)CC3	nt	nt	nt	6.2%	-4.7%
Cn1nccc1C(=O)Oc1cccc(/C=N/NC(=O)c2ccccc2O)c1	nt	8.9%	-1.0%	nt	9.53µM*
Cc1cccc(-c2nnc(SCC(=O)N3CCCC3)o2)c1	nt	3.98µM*	3.55µM*	nt	26.9µM*
O=C(N/N=C/c1cccc(F)c1)c1cc(-c2ccco2)nc2ccccc12	-1.3%	5.8%	0.6%	?	0.536µM*
Cc1cccc2c1cnn2C(=O)Nc1ccccc1Cl	nt	?	?	nt	1.69µM*
O=c1[nH]c2ccccc2c2nc3ccccn3c12	-16.4%	?	?	14.0%	16.9µM*
O=C(Nc1nc2c(F)cc(F)cc2s1)c1ccc([N+](=O)[O-])o1	nt	1.58µM*	2.24µM*	nt	16.9µM*
COc1ccc(/C=C/C(=O)Nc2nonc2NC(C)=O)cc1	1.2%	23.5%	10.6%	2.8%	23.9µM*
